T cruzi growth-1 = T. cruzi intracellular proliferation inhibitors, primary screen, cell-based, beta-gal Tulahuen parasites, NIH3T3 host, luminescence. T. cruzi beta-gal in NIH3T3, GalScreen luminescence, 90 h. inhibition, % at 8.34 µM. hit rate 5.9% among 77,000;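 active = mean inhibition above about 93%, with at least 55% of replicates each passing it, limit read from the data, passing the limit was not always enough; inconclusive = only one of those two conditions holds; inactive = neither condition holds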
C diff HTS = C. difficile growth inhibitors, primary screen, HTS | hit rate 0.25% among 86,000 | growth activity, negative = inhibition, % at 16 µg/mL (by protocol) | Clostridium difficile clinical isolate growth, OD600, 24 h; hits give low values;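 active = mean growth activity at or below -80% and every replicate also at or below -80%; inconclusive = mean at or below -80% but some replicate above -80%; inactive = mean growth activity above -80%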;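 also: 0% = DMSO wells and -100% = levofloxacin 16 µg/mL wells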
Pf Dd2 growth = P. falciparum Dd2 growth inhibitors, primary screen, SYBR Green fluorescence, single dose replicates; 72 h; hits give low values; activity change, % at 10 µM; hit rate 2.3% among 94,000; AID 1159554, 2015; in the data active = activity change below about -80%; inconclusive = no clear call, values can overlap the other calls
T cruzi growth-2 = T. cruzi intracellular proliferation inhibitors, confirmation, cell-based, NIH3T3 host, beta-gal parasite, luminescence, cherry-pick. inhibition, % at 8.35 µM. T. cruzi beta-gal in NIH3T3, GalScreen luminescence, 90 h. shares compounds with T cruzi growth-1. hit rate 72% among 5,600;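 active = mean replicate inhibition above about 95% and at least 55% of replicates individually reaching it, limit read from the data; inconclusive = only one of the two criteria is met; inactive = neither criterion is met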
T cruzi growth-3 = inhibitors of intracellular T. cruzi replication, confirmation, NIH3T3 host cells, beta-gal parasites, cherry-pick, set 2; inhibition, % at 2.09 µM; T. cruzi beta-gal in NIH3T3, GalScreen luminescence, 90 h; shares compounds with T cruzi growth-1; hit rate 21% among 5,600;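 active = mean inhibition above about 95%, with at least 55% of replicates also reaching it, limit read from the data; inconclusive = meets just one of the two conditions; inactive = meets neither condition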;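 also: plate controls were neutral control median for no effect and positive control median for full effect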
NIH3T3 tox = cytotoxicity in mouse NIH/3T3 fibroblasts, confirmation, cytotoxicity control for T. cruzi proliferation inhibitor project, cell-based, cherry-pick, single point; cytotoxicity (signal decrease), % at 8.35 µM; NIH/3T3 viability, CellTiter-Glo ATP luminescence, 90 h; shares compounds with T cruzi growth-1; hit rate 14% among 5,600;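 active = mean signal decrease across replicates above about 35% based on untreated-well scatter, with enough replicates individually passing, limit read from the data; inconclusive = no rule stated though some were filed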;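 also: 0% = median of neutral control wells and 100% = median of positive control wells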
3T3 cytotox 2 = NIH/3T3 fibroblast cytotoxicity, confirmation, cytotoxicity control, cell-based, cherry-pick, single point, set 2; inhibition, % at 24.9 µM; shares compounds with T cruzi growth-1; NIH/3T3 viability, CellTiter-Glo ATP luminescence, 90 h; hit rate 56% among 5,600;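 active = mean loss of cell viability signal at or above a set limit, and enough replicates individually reaching it; inconclusive = meets only the mean limit or only the replicate share; inactive = meets neither condition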;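 also: 0% = median of neutral control wells and 100% = median of positive control wells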
* marks the source's active call; other numbers are inactive results; ? = inconclusive; . = not tested or not shown. The list is not random: actives were taken first. Their share in the collection is about 6.8%.

SMILES	T cruzi growth-1	C diff HTS	Pf Dd2 growth	T cruzi growth-2	T cruzi growth-3	NIH3T3 tox	3T3 cytotox 2
C[C@@H]1CCCCO[C@@H](CN(C)S(=O)(=O)c2ccc(F)cc2)[C@H](C)CN([C@H](C)CO)C(=O)c2cc(NS(=O)(=O)c3ccc(F)cc3)ccc2O1	86	-1	-48	.	.	.	.
COc1ccc(S(=O)(=O)N(C)C[C@H]2Oc3cc(C4=CCCC4)ccc3S(=O)(=O)N([C@H](C)CO)C[C@@H]2C)cc1	51	21	-66	.	.	.	.
CCCN(C)C[C@H]1Oc2cc(C#Cc3ccccc3F)ccc2S(=O)(=O)N([C@H](C)CO)C[C@@H]1C	87	12	-23	.	.	.	.
Cc1cccc(-c2ccc([C@@H]3[C@@H](CO)N4CCCCN(Cc5cncnc5)C[C@H]34)cc2)c1	48	1	1	.	.	.	.
CC(C)NC(=O)N[C@@H]1C=C[C@H](CC(=O)NCCN2CCCC2)O[C@@H]1CO	.	3	20	.	.	.	.
CC(C)NC(=O)N(C)C[C@@H]1Oc2cc(-c3ccncc3)ccc2S(=O)(=O)N([C@H](C)CO)C[C@H]1C	119*	2	-6	?	74	11	12
COc1ccc(S(=O)(=O)N(C)C[C@@H]2OCCCC[C@H](C)Oc3ccc(NC(=O)Nc4ccccc4)cc3C(=O)N([C@H](C)CO)C[C@@H]2C)cc1	110*	-4	-39	106*	68	7	23
COc1ccc2c3c([nH]c2c1)[C@H](CO)N(C(=O)Cc1ccccc1)CC31CCN(C)CC1	.	0	-14	.	.	.	.
C[C@H](CO)N1C[C@H](C)[C@H](CN(C)Cc2ccc(C(=O)Nc3ccccc3N)cc2)Oc2ccc(NC(=O)c3ccncc3)cc2CC1=O	74	0	-49	.	.	.	.
C[C@@H]1CN([C@H](C)CO)C(=O)c2cccc(NC(=O)Nc3ccc(F)cc3)c2O[C@H]1CN(C)Cc1ccc(Oc2ccccc2)cc1	115*	.	-11	101*	84	1	46*
CCCC#Cc1cnc2c(c1)C(=O)N([C@H](C)CO)C[C@H](C)[C@@H](CN(C)Cc1ccc3c(c1)OCO3)O2	-47	10	-42	.	.	.	.
Cc1cccc(-c2ccc([C@@H]3[C@H]4CN(Cc5cncnc5)CCCCN4[C@H]3CO)cc2)c1	103*	-6	16	78	-14	12	102*
C/C=C/c1ccc([C@@H]2[C@H](CO)N(C(=O)CC)[C@H]2CNC(=O)CC2CC2)cc1	16	.	2	.	.	.	.
Cc1ccccc1S(=O)(=O)N1CCCCN2[C@@H](CO)[C@H](c3ccc(-c4cccc(F)c4)cc3)[C@@H]2C1	106*	47	-9	88	103*	56*	103*
COc1cccc(-c2ccc([C@H]3[C@H]4CN(C(=O)C5CCCCC5)CC(=O)N4[C@H]3CO)cc2)c1	.	0	-55	.	.	.	.
O=C(C[C@@H]1C[C@@H]2c3cc(NS(=O)(=O)c4ccccc4)ccc3O[C@@H]2[C@@H](CO)O1)N1CCOCC1	8	-9	4	.	.	.	.
COc1ccc(NC(=O)Nc2ccc3c(c2)C(=O)N([C@@H](C)CO)C[C@@H](C)[C@@H](CN(C)S(=O)(=O)c2ccc(F)cc2)OCCCC[C@H](C)O3)cc1	37	10	-27	.	.	.	.
COc1ccc(CN2C[C@@H](C)[C@@H](OC)CN(C)C(=O)c3cc(NC(C)=O)ccc3OC[C@H]2C)cc1	-44	.	12	.	.	.	.
COc1ccccc1-c1ccc([C@@H]2[C@H]3CN(C(=O)NC4CCCC4)CCCCN3[C@H]2CO)cc1	68	8	1	.	.	.	.
C[C@H]1CN([C@@H](C)CO)C(=O)c2cccc(NC(=O)Nc3ccc(F)cc3)c2O[C@H]1CN(C)CC1CC1	.	2	-8	.	.	.	.
COc1ccccc1-c1ccc2c(c1)O[C@H](CN(C)CC1CCOCC1)[C@@H](C)CN([C@@H](C)CO)S2(=O)=O	.	-1	-36	.	.	.	.
O=C(c1ccc2c(c1)OCO2)N1CCCCN2[C@@H](CO)[C@H](c3ccc(-c4ccccc4)cc3)[C@@H]2C1	54	5	5	.	.	.	.
O=S(=O)(c1ccccc1F)N1CCCCN2[C@H](CO)[C@H](c3ccc(-c4ccncc4)cc3)[C@@H]2C1	44	-11	-4	.	.	.	.
CCC(=O)N1CCCCN2[C@H](CO)[C@@H](c3ccc(C#Cc4ccccc4)cc3)[C@H]2C1	73	-11	-5	.	.	.	.
C[C@H](CO)N1C[C@H](C)[C@@H](CN(C)Cc2ccncc2)OCCCC[C@H](C)Oc2ccc(N(C)C)cc2C1=O	33	-4	4	.	.	.	.
SMILES	T cruzi growth-1	C diff HTS	Pf Dd2 growth	T cruzi growth-2	T cruzi growth-3	NIH3T3 tox	3T3 cytotox 2
C[C@H]1CN([C@@H](C)CO)S(=O)(=O)c2ccc(Br)cc2O[C@H]1CN(C)S(=O)(=O)c1ccccc1F	74	10	-45	.	.	.	.
CC(C)CC#Cc1ccc2c(c1)O[C@@H](CN(C)Cc1ccccn1)[C@H](C)CN([C@@H](C)CO)S2(=O)=O	131*	0	-62	109*	91	14	103*
CCC(=O)N1CCCCN2[C@H](C1)[C@H](c1ccc(-c3cccc(C(=O)N(C)C)c3)cc1)[C@@H]2CO	81	-3	28	.	.	.	.
CC(C)NC(=O)N(C)C[C@@H]1Oc2cc(-c3ccncc3)ccc2S(=O)(=O)N([C@@H](C)CO)C[C@H]1C	111*	-3	0	83	84	10	16
C[C@H]1CCCCO[C@@H](CN(C)S(=O)(=O)c2ccc(Cl)cc2)[C@@H](C)CN([C@@H](C)CO)C(=O)c2cc(NC(=O)CCC(F)(F)F)ccc2O1	117*	-3	-83*	110*	73	-20	16
O=S(=O)(Cc1ccccc1)N1CCCCN2[C@H](CO)[C@H](c3ccc(-c4ccccc4)cc3)[C@H]2C1	106*	21	-42	98*	63	54*	104*
CO[C@H]1CN(C)C(=O)c2cc(NS(=O)(=O)c3ccccc3)ccc2OC[C@@H](C)N(Cc2cccnc2)C[C@H]1C	97*	.	-16	101*	47	5	35*
C[C@@H]1CN([C@@H](C)CO)S(=O)(=O)c2ccc(C#CC3CC3)cc2O[C@H]1CN(C)C(=O)C1CCCCC1	?	9	-43	105*	81	38*	29*
CCCC#Cc1ccc2c(c1)O[C@H](CN(C)Cc1cccnc1)[C@@H](C)CN([C@H](C)CO)S2(=O)=O	123*	6	-22	106*	104*	32	92*
